Measurements: PubChem BioAssay AID1159580 (chemical genetic matrix, 2015)
Out of some 5,500 compounds screened, about 2,000 (36%) were called active. About 18% were inconclusive and are not listed. The list shows a part of the results. A number with no mark means an inactive call. Rule as the data show it: active = normalized growth mostly below about 0.91 (no sharp cut-off); inconclusive = no clear call, values can overlap the other calls; inactive = mostly above about 0.92.

Experiment: chemical genetic growth profiling, strain panel (AID 1159580);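 also: tested at 20 µM; growth read once vehicle control cultures reached saturation at 30 °C; 1 = growth at the plate median or of vehicle wells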
Conditions: growth OD

## C=C(C)[C@H]1CC=C(C(=O)O)CC1
S. cerevisiae deletion strains, locus YKL068W, stronger effect = lower value
  normalized growth: 0.858 (active)
S. cerevisiae deletion strains, locus YKL085W, strain MDH1 (second series), stronger effect = lower value
  normalized growth: 0.84 (active)
S. cerevisiae deletion strains, locus YKL085W, strain MDH1, stronger effect = lower value
  normalized growth: 0.84 (active)
S. cerevisiae deletion strains, locus YKL160W, strain elf1, stronger effect = lower value
  normalized growth: 0.969
S. cerevisiae deletion strains, locus YKL190W, strain CNB1, stronger effect = lower value
  normalized growth: 1.01
S. cerevisiae deletion strains, locus YKR001C, strain vps1, stronger effect = lower value
  normalized growth: 0.858 (active)
S. cerevisiae deletion strains, locus YKR026C, strain gcn3, stronger effect = lower value
  normalized growth: 0.98
S. cerevisiae deletion strains, locus YKR091W, strain srl3, stronger effect = lower value
  normalized growth: 0.995
S. cerevisiae deletion strains, locus YLL001W, strain dnm1, stronger effect = lower value
  normalized growth: 0.944
S. cerevisiae deletion strains, locus YLL026W, stronger effect = lower value
  normalized growth: 0.97
S. cerevisiae deletion strains, locus YLL041C, strain sdh2, stronger effect = lower value
  normalized growth: 0.998
S. cerevisiae deletion strains, locus YLR027C, strain aat2, stronger effect = lower value
  normalized growth: 0.933
S. cerevisiae deletion strains, locus YLR039C, strain RIC1, stronger effect = lower value
  normalized growth: 0.971
S. cerevisiae deletion strains, locus YLR058C, strain SHM2, stronger effect = lower value
  normalized growth: 0.996
S. cerevisiae deletion strains, locus YLR102C, strain apc9, stronger effect = lower value
  normalized growth: 0.966
S. cerevisiae deletion strains, locus YLR113W, strain HOG1, stronger effect = lower value
  normalized growth: 0.658 (active)
S. cerevisiae deletion strains, locus YLR221C, strain rsa3, stronger effect = lower value
  normalized growth: 0.907
S. cerevisiae deletion strains, locus YLR258W, strain gsy2, stronger effect = lower value
  normalized growth: 0.982
S. cerevisiae deletion strains, locus YLR262C, strain YPT6 (second series), stronger effect = lower value
  normalized growth: 0.979
S. cerevisiae deletion strains, locus YLR262C, strain YPT6, stronger effect = lower value
  normalized growth: 0.977
S. cerevisiae deletion strains, locus YLR268W, strain sec22, stronger effect = lower value
  normalized growth: 0.948
S. cerevisiae deletion strains, locus YLR320W, strain mms22, stronger effect = lower value
  normalized growth: 0.962
S. cerevisiae deletion strains, locus YLR330W, strain CHS5, stronger effect = lower value
  normalized growth: 0.99
S. cerevisiae deletion strains, locus YLR342W, strain FKS1 (second series), stronger effect = lower value
  normalized growth: 0.852
S. cerevisiae deletion strains, locus YLR342W, strain FKS1, stronger effect = lower value
  normalized growth: 0.976
S. cerevisiae deletion strains, locus YLR357W, strain rsc2, stronger effect = lower value
  normalized growth: 0.932
S. cerevisiae deletion strains, locus YLR370C, strain arc18, stronger effect = lower value
  normalized growth: 0.989
S. cerevisiae deletion strains, locus YLR371W, strain rom2, stronger effect = lower value
  normalized growth: 0.949
S. cerevisiae deletion strains, locus YLR384C, strain iki3, stronger effect = lower value
  normalized growth: 0.986
S. cerevisiae deletion strains, locus YLR418C, strain cdc73, stronger effect = lower value
  normalized growth: 0.982
S. cerevisiae deletion strains, locus YML016C, strain PPZ1, stronger effect = lower value
  normalized growth: 1.02
S. cerevisiae deletion strains, locus YML032C, strain rad52, stronger effect = lower value
  normalized growth: 0.919
S. cerevisiae deletion strains, locus YML120C, strain ndi1, stronger effect = lower value
  normalized growth: 0.986
S. cerevisiae deletion strains, locus YML124C, strain tub3, stronger effect = lower value
  normalized growth: 0.964
S. cerevisiae deletion strains, locus YMR058W, strain fet3, stronger effect = lower value
  normalized growth: 0.96
S. cerevisiae deletion strains, locus YMR078C, strain ctf18, stronger effect = lower value
  normalized growth: 0.956
S. cerevisiae deletion strains, locus YMR125W, strain sto1, stronger effect = lower value
  normalized growth: 1.03
S. cerevisiae deletion strains, locus YMR129W, stronger effect = lower value
  normalized growth: 0.991
S. cerevisiae deletion strains, locus YMR205C, strain PFK2, stronger effect = lower value
  normalized growth: 1.02
S. cerevisiae deletion strains, locus YMR223W, strain ubp8, stronger effect = lower value
  normalized growth: 0.917
S. cerevisiae deletion strains, locus YMR231W, strain pep5, stronger effect = lower value
  normalized growth: 0.988
S. cerevisiae deletion strains, locus YMR263W, strain SAP30, stronger effect = lower value
  normalized growth: 0.952
S. cerevisiae deletion strains, locus YMR307W, strain GAS1, stronger effect = lower value
  normalized growth: 0.821
S. cerevisiae deletion strains, locus YNL067W, strain RPL9B, stronger effect = lower value
  normalized growth: 0.908
S. cerevisiae deletion strains, locus YNL071W, strain lat1, stronger effect = lower value
  normalized growth: 0.991
S. cerevisiae deletion strains, locus YNL128W, strain TEP1, stronger effect = lower value
  normalized growth: 0.996
S. cerevisiae deletion strains, locus YNL153C, strain GIM3, stronger effect = lower value
  normalized growth: 0.924
S. cerevisiae deletion strains, locus YNL183C, strain NPR1, stronger effect = lower value
  normalized growth: 0.743 (active)
S. cerevisiae deletion strains, locus YNL209W, strain ssb2, stronger effect = lower value
  normalized growth: 0.992
S. cerevisiae deletion strains, locus YNL233W, strain BNI4, stronger effect = lower value
  normalized growth: 0.955
S. cerevisiae deletion strains, locus YNL248C, strain rpa49, stronger effect = lower value
  normalized growth: 0.803 (active)
S. cerevisiae deletion strains, locus YNL250W, strain rad50, stronger effect = lower value
  normalized growth: 0.852 (active)
S. cerevisiae deletion strains, locus YNL271C, strain bni1, stronger effect = lower value
  normalized growth: 0.876 (active)
S. cerevisiae deletion strains, locus YNL298W, strain CLA4, stronger effect = lower value
  normalized growth: 0.814 (active)
S. cerevisiae deletion strains, locus YNL307C, strain MCK1, stronger effect = lower value
  normalized growth: 0.912
S. cerevisiae deletion strains, locus YNL322C, strain KRE1 (second series), stronger effect = lower value
  normalized growth: 0.912
S. cerevisiae deletion strains, locus YNL322C, strain KRE1, stronger effect = lower value
  normalized growth: 1
S. cerevisiae deletion strains, locus YNR049C, strain mso1, stronger effect = lower value
  normalized growth: 0.971
S. cerevisiae deletion strains, locus YNR052C, strain pop2, stronger effect = lower value
  normalized growth: 0.921
S. cerevisiae deletion strains, locus YOL006C, strain TOP1, stronger effect = lower value
  normalized growth: 0.97
S. cerevisiae deletion strains, locus YOL012C, strain htz1
  normalized growth: 1.09
S. cerevisiae deletion strains, locus YOL147C, strain pex11, stronger effect = lower value
  normalized growth: 0.976
S. cerevisiae deletion strains, locus YOR001W, strain rrp6, stronger effect = lower value
  normalized growth: 0.894
S. cerevisiae deletion strains, locus YOR061W, strain CKA2, stronger effect = lower value
  normalized growth: 0.971
S. cerevisiae deletion strains, locus YOR069W, strain VPS5, stronger effect = lower value
  normalized growth: 1
S. cerevisiae deletion strains, locus YOR070C, strain gyp1, stronger effect = lower value
  normalized growth: 0.963
S. cerevisiae deletion strains, locus YOR080W, strain dia2, stronger effect = lower value
  normalized growth: 0.971
S. cerevisiae deletion strains, locus YOR083W, strain WHI5, stronger effect = lower value
  normalized growth: 0.934
S. cerevisiae deletion strains, locus YOR106W, strain vam3, stronger effect = lower value
  normalized growth: 0.967
S. cerevisiae deletion strains, locus YOR136W, strain idh2, stronger effect = lower value
  normalized growth: 0.966
S. cerevisiae deletion strains, locus YOR144C, strain elg1, stronger effect = lower value
  normalized growth: 0.946
S. cerevisiae deletion strains, locus YOR184W, strain ser1, stronger effect = lower value
  normalized growth: 0.862 (active)
S. cerevisiae deletion strains, locus YOR231W, strain MKK1, stronger effect = lower value
  normalized growth: 0.761 (active)
S. cerevisiae deletion strains, locus YOR265W, strain rbl2, stronger effect = lower value
  normalized growth: 1.01
S. cerevisiae deletion strains, locus YOR270C, strain vph1, stronger effect = lower value
  normalized growth: 0.959
S. cerevisiae deletion strains, locus YOR290C, strain snf2, stronger effect = lower value
  normalized growth: 0.95
S. cerevisiae deletion strains, locus YOR316C, strain cot1, stronger effect = lower value
  normalized growth: 0.978
S. cerevisiae deletion strains, locus YPL051W, strain arl3, stronger effect = lower value
  normalized growth: 0.964
S. cerevisiae deletion strains, locus YPL078C, strain atp4, stronger effect = lower value
  normalized growth: 0.959
S. cerevisiae deletion strains, locus YPL106C, strain sse1, stronger effect = lower value
  normalized growth: 0.967
S. cerevisiae deletion strains, locus YPL240C, strain hsp82, stronger effect = lower value
  normalized growth: 0.989
S. cerevisiae deletion strains, locus YPL241C, strain CIN2, stronger effect = lower value
  normalized growth: 1.01
S. cerevisiae deletion strains, locus YPL256C, strain CLN2, stronger effect = lower value
  normalized growth: 0.71 (active)
S. cerevisiae deletion strains, locus YPR119W, strain clb2, stronger effect = lower value
  normalized growth: 0.981
S. cerevisiae deletion strains, locus YPR141C, strain kar3, stronger effect = lower value
  normalized growth: 0.751 (active)
S. cerevisiae deletion strains, locus YPR163C, strain tif3, stronger effect = lower value
  normalized growth: 0.911 (active)
S. cerevisiae deletion strains, locus YPR167C, strain met16, stronger effect = lower value
  normalized growth: 0.929
S. cerevisiae deletion strains, strain wtn01, stronger effect = lower value
  normalized growth: 0.904
S. cerevisiae strains, strain wild type, stronger effect = lower value
  normalized growth: 0.999
